Screening data as filed in PubChem BioAssay.
p53null 32C kill – kills p53 null cells at the permissive temperature. H1299-neo p53 null cells, ATP luminescence, 24 h, 32C. Potency, µM (top dose mostly 46.1 µM), for the others: top-dose activity change, negative = cytotoxicity, most hits filed as cytotoxic. 55,000 compounds, 0.62% hits. AID 903;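 also: 0% = DMSO only and -100% = full killing by 100 µM tamoxifen; nearly all actives have a fitted effect of over 55% in size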
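AC50 values derive from Hill modelling of qHTS concentration-response data (up to 46 uM) in H1299-neo cells. Cells were treated 24 h at 32C following overnight attachment at 37C; viability was read as cellular ATP.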
NTMT1 inhibitor – inhibitors of human N-terminal methyltransferase NTMT1. Potency, µM (highest dose often 114 µM), without a hit: top-dose activity change, negative = inhibition, hits mostly inhibitors. Q9BV86. 59,000 compounds, 2.5% hits. NTMT1 MTase-Glo SAH luminescence, purified enzyme;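 also: plate controls were DMSO vehicle for no effect and no enzyme for full effect; nearly all actives have a fitted effect of over 65% in size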
Target sequence (Q9BV86 whole entry, looked up): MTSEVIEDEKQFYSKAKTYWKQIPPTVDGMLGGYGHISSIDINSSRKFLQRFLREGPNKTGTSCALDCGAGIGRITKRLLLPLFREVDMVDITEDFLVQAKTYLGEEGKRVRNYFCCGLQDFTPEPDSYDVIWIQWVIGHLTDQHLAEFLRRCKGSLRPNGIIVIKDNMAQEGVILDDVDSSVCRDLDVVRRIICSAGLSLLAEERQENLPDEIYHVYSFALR
OvCa metastasis – ovarian cancer metastasis inhibition, 3D TME model; SKOV3ip1-GFP adhesion/invasion on 3D omental model, fluorescence; Potency, µM (titrated, usually from 45.8 µM), for the others: at the highest dose activity change, negative = inhibition, most hits filed as inhibitors; 46,000 compounds, 0.1% hits;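 also: plate controls were DMSO wells for no effect and tomatine positive control wells for full effect; nearly all actives have a fitted effect of over 65% in size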
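qHTS, 4-pt dose (0.36-46 umol/L); SKOV3ip1-GFP, 1,200 cells/well, no FBS; primary omental fibroblast/mesothelial co-culture 48 h pre-grown; 2 h RT + 16 h 37 C; PBS wash, 4% PFA; GFP count 488/509 nm.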
FH mod – Identification of activators of human fumarate hydratase by quantitative high-throughput screening | Fumarate hydratase, mitochondrial (Homo sapiens), P07954 | FH coupled MDH/diaphorase resazurin fluorescence, 15 min | Potency, µM (titrated, usually from 79.9 µM), for the others: at the highest dose activity change, negative = inhibition, usual class: inhibitors | 54,000 compounds, 0.22% hits | AID 1347055, 2019; also: the screen sought activators but most active calls are inhibition curves; nearly all actives have a fitted effect of over 45% in size
Target sequence (P07954 whole entry, looked up): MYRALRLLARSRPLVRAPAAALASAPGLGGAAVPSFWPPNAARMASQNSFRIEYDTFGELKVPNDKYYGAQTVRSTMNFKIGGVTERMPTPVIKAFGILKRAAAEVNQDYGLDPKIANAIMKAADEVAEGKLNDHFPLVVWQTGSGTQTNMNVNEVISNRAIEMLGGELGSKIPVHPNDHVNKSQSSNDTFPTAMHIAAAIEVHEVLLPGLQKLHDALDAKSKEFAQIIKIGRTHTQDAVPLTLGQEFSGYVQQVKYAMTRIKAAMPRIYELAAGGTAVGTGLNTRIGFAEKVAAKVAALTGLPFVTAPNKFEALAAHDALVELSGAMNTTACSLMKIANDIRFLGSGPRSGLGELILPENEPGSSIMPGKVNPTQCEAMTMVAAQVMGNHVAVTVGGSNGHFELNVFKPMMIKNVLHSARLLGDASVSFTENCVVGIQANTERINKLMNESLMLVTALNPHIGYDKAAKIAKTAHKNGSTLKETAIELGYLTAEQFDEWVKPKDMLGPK
p53null 39C kill – selectivity test: cytotoxicity in p53 null cells, nonpermissive temperature; H1299 p53-null (neo) cells, 39C, ATPlite viability, 24 h; Potency, µM (highest dose often 46.1 µM), for the others: top-dose activity, negative = cell killing, hits mostly cytotoxic; 55,000 compounds, 0.97% hits;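 also: 0% = DMSO only and -100% = full killing by 100 µM tamoxifen; nearly all actives have a fitted effect of over 50% in size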
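Luminescent ATP signal reported cell survival after H1299 lines (neo, p53 null; or p53 A138V) received up to 46 uM compound and 24 hr incubation at 39C.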
Numbers without * were called inactive; i = inactive; ? = inconclusive; · = no result given; ! = repeats disagree; [ ] = remark or other dose. This excerpt belongs to a sample that is enriched for hits. Calls follow the shape of the dose curve; as a rule, active = well fitted curve in the direction sought with a large enough effect; inconclusive = small, poorly fitted or top-dose-only effect, or another doubt; inactive = no such curve, though single readings can be large; an effect the other way counts as inactive or inconclusive. Unless noted, % is scaled to controls: 0 for no effect and ±100 for the full control effect; potency is read from the fitted curve at half-maximal effect.

SMILES	p53null 32C kill	NTMT1 inhibitor	OvCa metastasis	FH mod	p53null 39C kill
CC/C(=C(/c1ccc(O)cc1)c1ccc(OCCNC)cc1)c1ccccc1	·	11.2µM*	·	·	·
CC(=O)O[C@H]1[C@@]2(O)C[C@H](C)[C@H](OC(=O)c3ccccc3)[C@@H]2[C@@H](OC(=O)CO)[C@]2(OC(C)=O)C[C@H]3C(=O)C(C)(C)C[C@@H]3[C@@]1(C)[C@H]2OC(C)=O	·	0.0%[12.6 µM]	·	7.5%[20.6 µM]	·
CCOc1ccc(CCNC(=O)c2ccc3c(c2)c(C)c(C)n3Cc2ccccc2)cc1OCC	10.8%	-4.0%	i	-24.0%	8.9%
CCn1c(=O)c2c(nc(/C=C/c3ccc(OC)c(OC)c3)n2C)n(CC)c1=O	·	3.3%	·	·	·
CN1CCN(Cc2ccc(NC(=O)Nc3ccc(Oc4cc(NC(=O)C5CC5)ncn4)cc3)cc2C(F)(F)F)CC1	·	?	?	-3.9%	·
Cc1cccc(-n2ncc3c(NC4CCCCC4)ncnc32)c1	-25.1%	·	·	·	0.0%
COc1cccc(NC(=O)c2c(C)oc3nc(C)nc(N4CCCC4)c23)c1	8.2%	89.1µM*	13.8%	2.8%	-9.1%
CCN1CCN(CCCNC(=O)c2cc3c(s2)-c2ccccc2OC3)CC1	4.8%	?	?	-0.4%	?
CC(=O)OC[C@]12[C@H](OC(C)=O)C(=O)[C@@H]3[C@@H](OC(C)=O)[C@@]14O[C@@]3(C)COC(=O)c1cccnc1[C@@H](C)[C@H](C)C(=O)O[C@@H]([C@H](O)[C@@H]2OC(C)=O)[C@]4(C)O	·	5.6%[12.6 µM]	·	7.7%[20.6 µM]	·
CCOc1cc(/C=C(\C#N)C(=O)NCC2CCCO2)ccc1O (centres undefined)	-0.3%	-2.4%	0.8%	-12.0%	29.5%
Cc1nn(C(C)C(=O)NC2CCCCC2)c(=O)c2c1sc1ccccc12 (centres undefined)	-26.4%	0.9%	7.4%	3.1%	12.6µM*
Cc1oc2ncnc(N3CCOCC3)c2c1C(=O)Nc1ccc(Br)cc1F	-0.9%	89.1µM*	-9.5%	-8.9%	10.0%
COc1ccc(-n2nc3c(N4CCC(C(=O)NCc5cccc(F)c5)CC4)nnc(C)c3c2C)cc1	-12.0%	-5.0%	-25.0%	-1.4%	3.16µM*
COc1ccccc1C(=O)Nc1onc2c1CCCC2	-25.9%	?	0.2%	-0.8%	-18.5%
COc1ccc2nc(S(=O)Cc3ncc(C)c(OC)c3C)[nH]c2c1 (centres undefined)	·	31.6µM*!	-16.9%	5.3%[53.3 µM]	·
CC(=O)C1=C(O)C2c3c[nH]c4cccc(c34)CC2C(C)(C)N(C)C1=O (centres undefined)	·	?	·	-5.2%	·
CC(C)Cn1cc(NC(=O)N2CCN(c3cccc(C(F)(F)F)c3)CC2)c2ccccc2c1=O	5.3%	4.7%	-1.6%	-1.2%	-10.6%
O=C(NCCc1ccccc1)C(=O)NCC(c1cccnc1)N1CCN(c2ccc(F)cc2)CC1 (centres undefined)	-4.1%	-4.0%	-2.5%	-2.1%	11.2µM*
CCOc1ccc(CCNC(=O)c2ccc3[nH]c(C)c(C)c3c2)cc1	-4.8%	-20.7%	19.7%	?	-1.7%
O=C(Nc1cccc2c(=O)cc(-c3nn[nH]n3)oc12)c1ccc(OCCCCc2ccccc2)cc1	·	17.8µM*	-12.2%	?	·
COc1ccc(OC)c(CNC(=O)c2ccc3c(c2)c(C)c(C)n3C)c1	-0.2%	89.1µM*	-7.9%	-12.6%	3.1%
COc1ccc(C(=O)O)cc1Nc1nc2ccc(C)cc2n2cnnc12	-2.0%	70.8µM*	-9.0%	?	6.8%
O=c1c2ccccc2nc2sc(Nc3ccc4c(c3)CNC4)nn12	·	50.1µM*	·	·	·
CN(CCOc1ccc(C[C@H](Nc2ccccc2C(=O)c2ccccc2)C(=O)O)cc1)c1ccccn1	·	79.4µM*!	·	·	·
COC(=O)NCC(c1cccnc1)N1CCN(c2ccc(F)cc2)CC1 (centres undefined)	?	-2.5%	2.6%	-1.5%	25.1µM*
SMILES	p53null 32C kill	NTMT1 inhibitor	OvCa metastasis	FH mod	p53null 39C kill
COc1ccc(NC(=O)CCc2c(C)nn(-c3ccc(N4CCCCC4)nn3)c2C)cc1Cl	10µM*	·	11.9%	·	?
CCC(C)NC(=O)c1ccc2c(c1)nc1n2CCCCC1 (centres undefined)	?	-3.4%	i	-9.1%	5.01µM*
Cc1cccc(C)c1-n1c(=O)c2cnc(Nc3ccc(N4CCN(C)CC4)cc3)nc2n2c3ccccc3nc12	·	?	·	-19.8%	·
NC(=O)c1ccc(-c2nc(-c3ccc4c(c3)OCCO4)c(-c3ccccn3)[nH]2)cc1	·	?	6.9%	27.7%[53.3 µM]	·
COc1ccc(C(=O)N(CCC(C)C)Cc2nc(C)c(C)n2Cc2ccccc2C)c(OC)c1	·	2.0%[57.5 µM]	·	-4.2%	·
CCn1cc2nc(SCC(=O)Nc3ccc(C)cc3C)n(Cc3ccc(C)cc3)c(=O)c2n1	-7.5%	89.1µM*	?	-42.6%	?
NC(=O)c1cccc2[nH]c(-c3ccc([C@H]4CCCN4)cc3F)nc12	·	44.7µM*	36.0%	4.7%[53.3 µM]	·
Cc1ccc(NC2=CC(=O)C(=O)c3ccccc32)cc1	3.98µM*	·	·	·	3.55µM*
C/C=C/[C@@H]1C=C[C@@H]2C[C@H](C)CC[C@H]2[C@]1(C)/C(O)=C1/C(=O)[C@@H](CO)N(C)C1=O	·	14.9%[29.8 µM]	·	2.0%[53.3 µM]	·
CCOC(=O)c1ccccc1NC(=O)C=C(C)C	·	·	·	·	14.8%[1.84 µM]
CCCCN(CC)CCCNC(=O)C1CCN(c2nc3ccc(CC)cc3s2)CC1	?	-16.7%	?	-5.2%	12.6µM*
Fc1ccc(-c2nc(C3CCNCC3)sc2-c2ccnc(NC3CC3)n2)cc1	·	-8.3%[57.5 µM]	·	-0.4%	·
Cn1ncnc1COc1nn2c(-c3cc(F)ccc3F)nnc2cc1C(C)(C)C	·	5.5%[57.5 µM]	·	-1.5%	·
Cc1ccc(/C=C/c2nc3ccccc3n2S(=O)(=O)c2cccc(Cl)c2)cc1	3.16µM*	?	i	-11.7%	3.16µM*
C[C@H](Oc1cc(-c2cnn(C3CCNCC3)c2)cnc1N)c1c(Cl)ccc(F)c1Cl	·	?	·	-3.1%	·
CC(C)CCC1(O)C(=O)C(C)(C)C(O[C@@H]2O[C@H](CO)[C@@H](O)[C@H](O)[C@H]2O)C(C)(C)C1O (some centres undefined)	·	5.5%[29.8 µM]	·	-2.9%[53.3 µM]	·
COc1ccccc1NC(=O)C1=C(C)Nc2nc(SCc3ccccc3F)nn2C1c1ccncc1 (centres undefined)	1.6%	89.1µM*	2.8%	-2.1%	10.3%
CCOc1cc2ncc(C#N)c(Nc3ccc(F)c(Cl)c3)c2cc1NC(=O)C=CCN(C)C	·	3.83µM*	-2.3%	0.0%[53.3 µM]	·
Nc1n[n+]([O-])c2ccccc2[n+]1[O-]	·	14.8%	·	·	·
O=C(CSc1oc(-c2ccco2)nc1S(=O)(=O)c1ccc(Cl)cc1)c1ccc(Cl)cc1	8.9%	79.4µM*	-1.8%	-19.1%	32.3%
